Data from PubChem BioAssay.
“And” between values parts separate entries of the source, which are not always exact repeats. Equal entries are not always repeated.

Key:
[1] = test system: Human papillomavirus type 1a protein E7 (residues 44-93); experiment: small molecules binding HPV E7 44-93 – biochemical, small-molecule microarray, residues 44-93, 635 nm fluorescence, primary screen (AID 1108); settings: fluorescence 635 nm, higher = more signal;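 note: E7 fragment applied at 1 µg/mL in TBST for 1 h at 4 C; score combines spot fluorescence with its signal to noise ratio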
[2] = hepatitis C replication reporter changes, two-sided – Huh7 cells, luciferase reporter, HCV replication inhibitor project, primary screen (AID 1109); settings: Huh7 HCV replicon luciferase reporter, 48 h; higher = more signal;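 note: huh7 hepatoma cells harbouring a luciferase neomycin HCV replicon reporter; luciferase luminescence as measure of HCV replicon replication; test concentration not given here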
[3] = target: Left-right determination factor 2 (Homo sapiens) (UniProt O00292); experiment: small molecules binding LEFTY2 protein – biochemical, small-molecule microarray, 635 nm fluorescence scan, primary screen (AID 1110); settings: higher = more signal
[4] = target: Calmodulin-1 (Homo sapiens) (UniProt P0DP23); experiment: small molecules binding calmodulin-1 with EGTA – biochemical, small-molecule microarray, Cy5-labelled CALM1, profiling panel (AID 1111); settings: Cy5-CALM1 binding fluorescence, higher = more signal;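 note: labelled calmodulin applied in Tris saline Tween buffer holding calcium plus EGTA and DTT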
[5] = target: Calmodulin-1 (Homo sapiens) (UniProt P0DP23); experiment: small molecules binding Ca-loaded calmodulin-1 – biochemical, small-molecule microarray, Cy5-labelled CALM1, plus calcium, artefact control for SMM control-protein annotation, profiling panel (AID 1112); settings: Cy5-CALM1 binding fluorescence, higher = more signal;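 note: score merges spot fluorescence with signal to noise from triplicate slides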
[6] = probe aWnt5a binding to arrayed compounds – biochemical, biotinylated probe, 635/667 nm fluorescence, primary screen (AID 1113); settings: small-molecule microarray, higher = more signal;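 note: score merges 667 nm fluorescence intensity with signal-to-noise per printed feature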
[7] = probe aShh binding to arrayed compounds – biochemical, biotinylated probe, 635/667 nm fluorescence, primary screen (AID 1114); settings: small-molecule microarray, higher = more signal;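 note: probe is biotin-labelled aShh protein from a stem cell growth factor screen; measures binding of labelled protein to compounds printed on the slide; score merges feature fluorescence at 667 nm with signal-to-noise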
[8] = probe aNog binding to arrayed compounds – biochemical, biotinylated probe, 635/667 nm fluorescence, primary screen (AID 1115); settings: small-molecule microarray, higher = more signal;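 note: probe is biotinylated aNog protein used at 0.15 µg/mL for 1 h at 4 C; z-score combines 667 nm fluorescence of each spot with its signal to noise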
[9] = target: Torsin-1A-interacting protein 1 (Homo sapiens) (UniProt Q5JTV8); experiment: compound microarray binding of lysate hLAP1 – cell lysate, small-molecule microarray, COS7 lysate, 635/667 nm fluorescence, primary screen (AID 1116); settings: 635 nm fluorescence, higher = more signal
[10] = target: Alpha-bungarotoxin (Bungarus multicinctus) (UniProt P60615); experiment: compounds binding labelled alpha-BTX control protein – biochemical, small-molecule microarray, Alexa647 label, 635/667 nm fluorescence, artefact control for SMM control protein annotation, profiling panel (AID 1117); settings: alpha-BTX-A647 binding fluorescence, higher = more signal
Chain of Alpha-bungarotoxin (Bungarus multicinctus) (P60615 whole entry, looked up): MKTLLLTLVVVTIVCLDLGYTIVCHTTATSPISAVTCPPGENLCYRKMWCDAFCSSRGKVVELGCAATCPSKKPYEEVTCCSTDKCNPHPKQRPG

Chain of Torsin-1A-interacting protein 1 (Homo sapiens) (Q5JTV8 whole entry, looked up): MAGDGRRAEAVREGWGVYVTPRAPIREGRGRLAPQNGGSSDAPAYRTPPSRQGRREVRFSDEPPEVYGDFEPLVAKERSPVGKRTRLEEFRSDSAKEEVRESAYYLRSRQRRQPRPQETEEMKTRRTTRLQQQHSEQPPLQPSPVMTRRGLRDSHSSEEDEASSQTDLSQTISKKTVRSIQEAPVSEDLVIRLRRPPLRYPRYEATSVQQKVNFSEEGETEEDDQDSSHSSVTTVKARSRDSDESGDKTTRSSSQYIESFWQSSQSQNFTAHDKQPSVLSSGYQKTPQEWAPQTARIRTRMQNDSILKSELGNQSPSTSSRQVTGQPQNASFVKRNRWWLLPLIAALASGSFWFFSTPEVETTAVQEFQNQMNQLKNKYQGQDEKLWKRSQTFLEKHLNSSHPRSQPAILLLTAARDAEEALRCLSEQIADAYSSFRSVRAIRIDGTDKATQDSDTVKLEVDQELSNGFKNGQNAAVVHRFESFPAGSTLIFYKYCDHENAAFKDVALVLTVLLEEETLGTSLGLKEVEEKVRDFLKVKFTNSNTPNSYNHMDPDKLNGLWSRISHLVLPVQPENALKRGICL
Chain of Left-right determination factor 2 (Homo sapiens) (O00292 whole entry, looked up): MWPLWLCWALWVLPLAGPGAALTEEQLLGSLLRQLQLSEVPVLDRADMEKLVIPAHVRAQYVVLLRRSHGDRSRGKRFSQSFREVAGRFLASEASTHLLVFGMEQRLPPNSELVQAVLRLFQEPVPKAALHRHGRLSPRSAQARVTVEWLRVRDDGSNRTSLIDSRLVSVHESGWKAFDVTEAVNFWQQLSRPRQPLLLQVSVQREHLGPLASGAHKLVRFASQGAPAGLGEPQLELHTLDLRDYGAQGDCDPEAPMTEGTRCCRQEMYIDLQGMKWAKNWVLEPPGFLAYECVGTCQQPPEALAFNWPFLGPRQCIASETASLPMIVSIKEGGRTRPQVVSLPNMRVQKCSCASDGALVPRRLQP

Q: With `CC(CO)N1C(=O)[C@@H]2C3C(=O)OCCC=C[C@H]3OC23C=CCN(c2ccc4ccccc4c2)C(=O)[C@@H]13` (stereo not given in full) as the compound, how does the composite z-score [1] read?
A: Its composite z-score is 1.24 and -0.698.

Q: What about the z-score [2] of the same compound?
A: Its z-score is -0.466 and -0.213.

Q: And the composite z-score [3]?
A: Its composite z-score is -1.21 and 0.0157.

Q: What about the composite z-score [4] of the same compound?
A: The composite z-score was -0.482 and -1.21.

Q: And the composite z-score [5]?
A: Its composite z-score is 0.0293 and -1.1.

Q: What about the composite z-score [6] of the same compound?
A: Its composite z-score is -0.203 and -0.183.

Q: And the composite z-score [7]?
A: The composite z-score was 0.0141 and -0.824.

Q: And the composite z-score [8]?
A: Its composite z-score is 0.304 and -0.61.

Q: And the composite z-score [9]?
A: Its composite z-score is 2.61 and 1.05.

Q: What about the composite z-score [10] of the same compound?
A: The composite z-score was -0.69 and -0.343.

Q: Which results are given for `COc1ccc(O[C@H]2C=C[C@@H](c3ccccc3)O[C@@H]2COC(=O)CCC(C)=NO[C@H](C)c2cn([C@H](CO)Cc3ccccc3)nn2)cc1`?
A: composite z-score [1]: -0.0009 and -0.0146; z-score [2]: -1.99 and -2.59; composite z-score [3]: 0.195 and 0.439; composite z-score [4]: -0.223 and -0.233; composite z-score [5]: -0.232 and -0.239; composite z-score [6]: -0.132 and 0.205; composite z-score [7]: -0.0553 and -0.129; composite z-score [8]: -0.0827 and 0.96; composite z-score [9]: 0.14 and 0.392; composite z-score [10]: 0.211 and 0.231

Q: Which composite z-score [1] does the source give for `CON(C)C(=O)c1nnc2c3ccccc3n(S(=O)(=O)c3ccc(C)cc3)c2n1` here?
A: Its composite z-score is 0.652 and 1.1.

Q: And the z-score [2]?
A: Its z-score is 1.78 and 1.38.

Q: And the composite z-score [3]?
A: Its composite z-score is 0.755 and 0.321.

Q: What about the composite z-score [4] of the same compound?
A: Its composite z-score is 0.761 and -0.142.

Q: And the composite z-score [5]?
A: The composite z-score was -0.318 and -1.11.

Q: What about the composite z-score [6] of the same compound?
A: Its composite z-score is -0.0748 and -0.006.

Q: What about the composite z-score [7] of the same compound?
A: The composite z-score was -0.223 and 0.0022.

Q: And the composite z-score [8]?
A: Its composite z-score is -0.373 and 0.0369.

Q: What about the composite z-score [9] of the same compound?
A: The composite z-score was 0.637 and 0.223.

Q: What about the composite z-score [10] of the same compound?
A: Its composite z-score is 0.787 and 0.219.

Q: With `COC(=O)C1=C(C)N(Cc2ccccc2)[C@]23O[C@](C(=O)OC)(C(=O)N2[C@@H]1c1ccccc1)[C@@H](C(=O)OC)[C@H]3C(=O)OC` as the compound, how does the composite z-score [1] read?
A: The composite z-score was -1.08 and 0.025.

Q: What about the z-score [2] of the same compound?
A: Its z-score is -0.685 and 1.33.

Q: What about the composite z-score [3] of the same compound?
A: Its composite z-score is -0.2 and 0.674.

Q: What about the composite z-score [4] of the same compound?
A: The composite z-score was -0.602 and 0.395.

Q: What about the composite z-score [5] of the same compound?
A: Its composite z-score is -0.636 and -0.505.

Q: What about the composite z-score [6] of the same compound?
A: Its composite z-score is -0.173 and -0.16.

Q: And the composite z-score [7]?
A: Its composite z-score is -0.123 and -0.0553.

Q: And the composite z-score [8]?
A: The composite z-score was -0.394 and -0.255.

Q: What about the composite z-score [9] of the same compound?
A: Its composite z-score is 0.118 and 0.409.

Q: And the composite z-score [10]?
A: The composite z-score was -1 and -0.239.

Q: Which composite z-score [1] does the source give for `C=CCN(C(=O)C1N(CCCCCCO)C(=O)C2C(C(=O)O)C3C=CC21O3)c1ccc(OC)cc1` (stereo not given) here?
A: The composite z-score was -0.862 and -1.21.

Q: What about the z-score [2] of the same compound?
A: The z-score was -0.67 and -0.824.

Q: And the composite z-score [3]?
A: Its composite z-score is -3.9 and -3.75.

Q: And the composite z-score [4]?
A: Its composite z-score is -0.0411 and -1.13.

Q: What about the composite z-score [5] of the same compound?
A: Its composite z-score is 0.734 and 0.0742.

Q: And the composite z-score [6]?
A: Its composite z-score is -0.224 and -0.124.

Q: What about the composite z-score [7] of the same compound?
A: Its composite z-score is -0.0011 and 0.551.

Q: What about the composite z-score [8] of the same compound?
A: Its composite z-score is 0.692 and 0.838.

Q: What about the composite z-score [9] of the same compound?
A: The composite z-score was 2.83 and 1.74.

Q: What about the composite z-score [10] of the same compound?
A: The composite z-score was -2.05 and -1.37.

Q: Which composite z-score [1] does the source give for `C[N+](C)(C)CCCCNC(=O)[C@H]1C[C@H]2C(=O)N[C@@H](CCCC[N+](C)(C)C)C(=O)N2[C@H]1c1cccc(OCCO)c1` here?
A: The composite z-score was -0.779 and 0.569.

Q: And the z-score [2]?
A: The z-score was -1.34 and -0.59.

Q: What about the composite z-score [3] of the same compound?
A: The composite z-score was 1.36 and 1.28.

Q: And the composite z-score [4]?
A: The composite z-score was -1.49 and -0.367.

Q: And the composite z-score [5]?
A: Its composite z-score is -0.691 and -0.325.

Q: And the composite z-score [6]?
A: Its composite z-score is -0.127 and -0.0512.

Q: What about the composite z-score [7] of the same compound?
A: The composite z-score was 0.0948 and 0.395.

Q: And the composite z-score [8]?
A: The composite z-score was -0.249 and -0.234.

Q: And the composite z-score [9]?
A: The composite z-score was 1.89 and 2.53.

Q: What about the composite z-score [10] of the same compound?
A: The composite z-score was -0.559 and 0.47.

Q: What does the source list for `C=CCN(Cc1ccccc1)C(=O)C(c1cccs1)N(C(=O)/C=C\C(=O)O)c1c(Cl)cccc1CO` (stereo not given)?
A: composite z-score [1]: -1.63 and -2.43; z-score [2]: -0.68 and -0.803; composite z-score [3]: -0.682 and -3.86; composite z-score [4]: -0.374 and -0.222; composite z-score [5]: 0.58 and 0.911; composite z-score [6]: -0.12 and -0.298; composite z-score [7]: -0.212 and -0.366; composite z-score [8]: -0.153 and 0.103; composite z-score [9]: -1.51 and -0.936; composite z-score [10]: -0.974 and -2.03

Q: With `Cc1cc2c(nc1C)CCCN2CC(C)ON=C[C@@H](C)[C@H](OCc1ccccc1)C(C)C` (stereo not given in full) as the compound, how does the composite z-score [1] read?
A: Its composite z-score is -1.88.

Q: And the z-score [2]?
A: Its z-score is -1.26.

Q: What about the composite z-score [3] of the same compound?
A: Its composite z-score is 0.339.

Q: What about the composite z-score [4] of the same compound?
A: Its composite z-score is -0.398.

Q: What about the composite z-score [5] of the same compound?
A: Its composite z-score is -0.304.

Q: And the composite z-score [6]?
A: Its composite z-score is -0.0125.

Q: And the composite z-score [7]?
A: The composite z-score was -0.0035.

Q: And the composite z-score [8]?
A: Its composite z-score is 0.0811.

Q: What about the composite z-score [9] of the same compound?
A: Its composite z-score is -0.0342.

Q: What about the composite z-score [10] of the same compound?
A: The composite z-score was -0.0161.

Q: For `COC(=O)C1=C(C)N(Cc2ccccc2)C2=C(C(C)=O)C[C@@](O)(C(=O)OC)C(=O)N2[C@@H]1c1ccccc1`, which composite z-score [1] is on record?
A: Its composite z-score is 0.594 and -0.54.

Q: And the z-score [2]?
A: The z-score was -0.347 and 1.11.

Q: And the composite z-score [3]?
A: Its composite z-score is 0.85 and 0.187.

Q: What about the composite z-score [4] of the same compound?
A: Its composite z-score is -1 and -0.501.

Q: And the composite z-score [5]?
A: The composite z-score was -1.13 and -0.338.

Q: And the composite z-score [6]?
A: Its composite z-score is -0.0512 and -0.18.

Q: And the composite z-score [7]?
A: The composite z-score was 0.0465 and 0.0121.

Q: And the composite z-score [8]?
A: The composite z-score was 0.127 and -0.247.

Q: What about the composite z-score [9] of the same compound?
A: Its composite z-score is 0.974 and -0.069.

Q: What about the composite z-score [10] of the same compound?
A: Its composite z-score is -0.634 and 0.42.
